Rows were chosen to be rich in hits. Some 6.1% of all compounds tested hit in one or more screens of this group.
D1 agonist: activates the human D1 dopamine receptor. 360,000 compounds, 1% hits. HEK293 T-REx D1 cells, calcium flux, agonist mode. activation, % at 2 µM. AID 504660. P21728; in the data active = activation above about 30%
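Agonism was scored from calcium flux recorded over 180 s (1 read/s) after pintool compound addition, following a 10-cycle baseline. Cells were inducible force-coupled HEK293 TREx D1, plated overnight at 30 C and loaded with no-wash calcium dye.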
D1 potentiator: enhances dopamine response at the human D1 receptor; P21728; HEK293 TREx D1 cells, calcium flux, dopamine EC20 potentiation; potentiation, % at 10 µM; 360,000 compounds, 0.036% hits; AID 504651; in the data active = potentiation above about 30%
D1 antag: blocks dopamine activation of the human D1 receptor. P21728. HEK293 TREx D1 cells, calcium flux, dopamine EC80; hits give low values. activity change, negative = inhibition, % at 10 µM. 360,000 compounds, 3.2% hits; in the data active = activity change below about -30%
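Inducible Hek293 Trex D1 cells (tetracycline, overnight, 30 C). Calcium dye 30–90 min RT. Antagonist mode: EC80 dopamine added after 180 s compound read.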
D3 antag: D3 dopamine receptor (human) antagonism | P35462 | D3R cells, DiscoveRx beta-arrestin luminescence, antagonist mode; hits give low values | max response, negative = inhibition, % | 360,000 compounds, 2.5% hits | AID 652054; in the data active = max response below about -50%; inconclusive = no clear call, values can overlap the other calls
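Cells plated overnight at 1500 cells/well, then exposed to library compounds with dopamine controls for 90 minutes at 37 degrees C. DiscoveRx reagent added for 30–60 minutes at room temperature; luminescence read, quantitative HTS format.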
ERG Ets-DNA blk: ERG Ets/DNA interaction inhibition; Potency, µM (doses to about 76.9 µM), usual class: inhibitors; fluorescence polarization, His-ERG Ets domain / labelled DNA; 370,000 compounds, 0.028% hits; active = well fitted inhibition curve with a large enough effect in the polarisation, with a control signal flat; inconclusive = small, poorly fitted or top-dose-only effect, or effect the other way, or a change in a side signal; inactive = no such curve, though single readings can be large or run the other way; the % refers to the polarisation;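 note: polarization taken with two DNA probes labelled with fluorescein and Texas red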
Target sequence (P11308 whole entry, looked up, the tested form may be a part): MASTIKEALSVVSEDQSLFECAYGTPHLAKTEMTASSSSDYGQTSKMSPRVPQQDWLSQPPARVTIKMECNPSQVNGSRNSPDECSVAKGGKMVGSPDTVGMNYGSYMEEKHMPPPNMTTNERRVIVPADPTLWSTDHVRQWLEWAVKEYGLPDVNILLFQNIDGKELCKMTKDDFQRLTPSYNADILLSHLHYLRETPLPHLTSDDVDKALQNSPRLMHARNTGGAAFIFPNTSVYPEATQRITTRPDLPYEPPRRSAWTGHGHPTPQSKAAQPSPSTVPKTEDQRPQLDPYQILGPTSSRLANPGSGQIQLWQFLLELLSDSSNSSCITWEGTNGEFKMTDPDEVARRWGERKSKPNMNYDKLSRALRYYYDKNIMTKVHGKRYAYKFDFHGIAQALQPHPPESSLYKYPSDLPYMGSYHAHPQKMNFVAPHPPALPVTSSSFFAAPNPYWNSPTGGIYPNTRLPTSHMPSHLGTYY
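His-tagged ERG Ets domain (1 uM in the protein solution; 300mM KCl, 50mM Tris-HCl, 1mM EDTA, 1mM DTT, pH 7.5) received compound, then a probe mix of 5 nM fluorescein-DNA and 100nM Texas-615-DNA. Fluorescence polarization was read for both dyes.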
D3 ag: D3 dopamine receptor (human) agonism; D3R DiscoveRx beta-arrestin cells, luminescence, 90 min; 410,000 compounds, 0.58% hits; max activation, %; AID 652048; in the data active = max activation above about 30%
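Agonist mode: compounds and dopamine controls were applied to plated cells for 90 min at 37 degrees C after an overnight attachment at 1500 cells/well. Luminescent read-out followed 30 - 60 minutes at room temperature with DiscoveRx detection reagent.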
Large screens that a line does not name were inactive.

CCN(CC)C(=O)[C@H]1C[C@H](CC(=O)NCCN2CCOCC2)C(=O)N2CCc3c([nH]c4ccc(Cl)cc34)[C@]12C	none (no result: D1 agonist, D1 potentiator, D1 antag)
C[C@H]1c2cccc(O)c2C(O)=C2C(=O)[C@]3(O)C(O)=C(C(N)=O)C(=O)[C@@H](N(C)C)[C@@H]3[C@@H](O)[C@@H]21	D1 antag -83.5
C=C(C)Cn1c(SCC(=O)Nc2cccc(C)c2)nc2sc3c(c2c1=O)CCCC3	D3 ag 34 (no result: D3 antag)
COc1ccc(-c2oc3ccccc3c(=O)c2OC(=O)c2ccc(C)cc2)cc1	none
Cc1ccc(NS(=O)(=O)c2ccc(-n3cccn3)cc2)c(Br)c1	none
CCN(CC)CCn1c(SCC(=O)Nc2ccc3c(c2)CCC3)nc2ccccc2c1=O	D1 antag -32
CCOC(=O)c1[nH]c(C)c(C(=O)NC2CCCCC2)c1C	D1 antag -89
CC1CCN(S(=O)(=O)c2ccc(NC(=O)CN3CCCC3)cc2)CC1	D1 agonist 36
CCOc1cc(OCC)cc(C(=O)Nc2cccc(-c3nc4ccccc4[nH]3)c2)c1	D1 antag -38, ERG Ets-DNA blk inconclusive (no result: D3 antag)
COc1ccc(S(=O)(=O)Oc2ccc3ccccc3c2)cc1	D1 antag -39
CCOc1cc(CNCCCN2CCOCC2)ccc1OCC(=O)Nc1cccc2ccccc12	none
CC(=O)Oc1ccccc1C(=O)C=Cc1cccc([N+](=O)[O-])c1	D3 antag -56.0 (no result: D1 agonist, D1 potentiator, D1 antag)
COc1ccc(-c2nn(-c3ccccc3)cc2C(=O)N2c3ccc(C)cc3C3CN(C)CCC32)cc1 (stereo not given)	none
Cc1ccc(S(=O)(=O)N(C)CCCC(=O)Nc2ccc(C)cc2C)cc1	D1 antag -52
O=C(c1cccc(N2CCCC2=O)c1)N1CCN(c2ccc(F)cc2)CC1	none
COc1ccc(NC(=O)CC2C(=O)N(c3ccc(OC)cc3)C(=O)N2CCC2=CCCCC2)cc1 (stereo not given)	D1 antag -31 (no result: D3 antag)
O=C1NC2(CCCCCC2)C(=O)N1Cc1ccccc1F	D1 antag -33
COc1ccc(CCNC(=O)c2ccc(Cl)c(S(=O)(=O)N3CCCC3)c2)cc1	D1 antag -50
O=S(=O)(Nc1nc2ccccc2nc1Nc1ccc(N2CCOCC2)cc1)c1cc(Cl)ccc1Cl	D1 antag -49.6
COc1ccccc1-c1cc(C(=O)N2CCc3ccccc3C2)c2ccccc2n1	D1 antag -86 (no result: D3 antag, ERG Ets-DNA blk, D3 ag)
O=C(CN1C(=O)CC(c2ccco2)Sc2ccccc21)NCc1ccc2c(c1)OCO2 (stereo not given)	none
CCOc1ccccc1CNC(=O)Cn1ccc2cc(S(=O)(=O)N3CCC(C)CC3)ccc21	none
Cc1cc(Cl)cc(Cl)c1OCCCCN(C)C	none
C=CCn1c(CCNC(=O)c2ccc(Cl)c(Cl)c2)nnc1SCCOc1ccc(OC)cc1	none
Cc1ccc(Oc2ccc(NC(=O)c3ccco3)cc2)cc1	D1 antag -47
CN1CCN(CC(=O)Nc2cc(N(C)C)nc3ccccc23)CC1	D1 antag -31
CCN(CC1COc2ccccc2O1)C(=O)CN1C(=O)NC(C)(c2ccc(C)cc2)C1=O (stereo not given)	none
COCCNC(=O)CCc1c(C)nc2c(c(C)nn2-c2ccc(C)cc2)c1C	none
CC1CCC2(CC1)NC(=O)N(CC(=O)Nc1ccccc1-c1ccccc1)C2=O (stereo not given)	none
COc1ccc(CC(=O)NC(=S)Nc2ccc(S(N)(=O)=O)cc2)cc1	D1 agonist 34.3 (no result: ERG Ets-DNA blk)
CCCCn1c(SCC(=O)c2ccccc2)nc2ccsc2c1=O	D3 ag 59
CCOc1ccc(C(=O)N2CCN(c3cccc(C)c3C)CC2)cc1	none
Cc1ccc(NC(=S)NCc2ccccc2)cc1S(=O)(=O)N1CCCCC1	D1 agonist 33, D1 antag -35
Cc1[nH]nc(Nc2ccc(Br)cc2)c1[N+](=O)[O-]	D1 antag -36
COc1ccc([C@H]2C[C@H](n3cc(C4CC4)nn3)[C@@H](O)CN2CC2CCCCC2)cc1	none (no result: D1 agonist, D1 potentiator, D1 antag, ERG Ets-DNA blk)
CC(C)(C)n1nnnc1C(CCc1ccccc1)N1CCN(C/C=C/c2ccccc2)CC1 (stereo not given)	D3 antag -91 (no result: D1 agonist, D1 potentiator, D1 antag, ERG Ets-DNA blk)
CCN(CC)c1ccc(NC(=O)c2cnc3c(-c4ccccc4)c(C)nn3c2C)c(C)c1	none (no result: D3 antag)
Cc1ccc(-n2c(CNc3ccc(F)cc3)nnc2SCC(=O)N2CCCC2)cc1	none
COc1ccc(-n2c(C)cc(/C=C/c3nc(O)c([N+](=O)[O-])c(=O)[nH]3)c2C)cc1	D1 antag -54.5
CCOC(=O)c1ccc(NC(=O)c2nc(SC(C)C)ncc2Cl)cc1	none (no result: D3 antag)
CCOc1cc(C)c(S(=O)(=O)N2CCCCC2)cc1C	none
COC(=O)Cc1ccc(NC(=S)N2CCN(c3ccc(OC)cc3)CC2)cc1	none
CC(C)C[C@H](NC(=O)CCCn1nnc2ccccc2c1=O)C(=O)O	none
Cc1cc(C)n(-c2nc(NCCCN(C)C)c3c4c(sc3n2)CCCC4)n1	none
Cc1cc2c(s1)c(C#N)c(C(=O)NCc1ccccc1F)n2C	none (no result: D3 antag, ERG Ets-DNA blk, D3 ag)
O=C(NCc1ccc2c(c1)OCO2)c1ccc(Br)cc1	D3 ag 47
CCC(C)c1ccc(OCCN2CCCC2)cc1 (stereo not given)	D3 antag -78
COc1ccc(N2CCN(S(=O)(=O)CCNC(=O)c3ccco3)CC2)cc1	none
Cc1noc(C)c1C(=O)Nc1sc2c(c1C(N)=O)CCCCC2	ERG Ets-DNA blk inconclusive, D3 ag 47
O=C(Nc1ccc(Cl)cc1)c1csc(COCCO)n1	none (no result: D1 agonist, D1 potentiator, D1 antag, ERG Ets-DNA blk)
CC(C)N(C(=O)CSc1nnc(NC(=O)c2cccs2)s1)C(C)C	none
CC(C)CN(CCNC(=O)CN1C(=O)COc2ccc(S(=O)(=O)N3CCOCC3)cc21)CC(C)C	none
O=S(=O)(c1ccc(C(F)(F)F)cc1)N1CCN(CCOc2ccccc2)CC1	D1 antag -39
CSc1ccc(C2NC(=O)c3c(sc4c3CCN(C)C4)N2)cc1 (stereo not given)	D1 agonist 33.9, D3 antag inconclusive (no result: D1 potentiator)
COC(=O)c1cc(COc2ccc3ccc(=O)oc3c2)c(C)o1	D3 antag -67.7
CCN(CC)c1ccc2cc(-c3nc(-c4cc(OC)c(OC)c(OC)c4)no3)c(=O)oc2c1	D1 agonist 153, ERG Ets-DNA blk inconclusive (no result: D3 antag)
Brc1[nH]nc2ccccc12	D1 antag -33.4 (no result: ERG Ets-DNA blk)
Cc1ccc(-c2c[n+](CC(=O)Nc3ccccc3C)c3n2CCC3)cc1	D3 antag -63
Cc1ccc(S(=O)(=O)NCCC(=O)O)cc1	none
Cc1nc2ccccc2c2nc(N)nn12	D1 antag -56
CCOc1ccc(/C=C2\SC(=O)N(CCNC(=O)C3COc4ccccc4O3)C2=O)cc1OC (stereo not given)	D3 ag 50
Cc1ccc(C(=O)COC(=O)COc2ccccc2[N+](=O)[O-])s1	none (no result: ERG Ets-DNA blk)
Cc1cc(C)nc(SCc2ccc(C(=O)NNC(=O)Nc3cccc(Cl)c3)cc2)n1	D3 antag -57.9

Source: PubChem BioAssay (National Center for Advancing Translational Sciences (NCATS))
